An excerpt weighted towards active compounds, which were near 1.7% of everything screened.
KCNH2 3.1 block: qHTS for Inhibitors of KCHN2 3.1: Mutant qHTS; activity change, % (tested at about 1.8 µM); 0.95% of 340,000 active; AID 720553, 2013; U2OS KCNH2 3.1, thallium flux FluxOr; hits give low values; Potassium voltage-gated channel subfamily H member 2, brain isoform KCNH2 3.1 (human);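 active = maximum activity change below -70%; inconclusive = maximum activity change from -70% to -50%; inactive = maximum activity change above -50%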;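 note: thallium influx rate constant from kinetic fluorescence after stimulation buffer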
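Thallium flux via FluxOr fluorescence (Red40 quencher, 45 min loading) in U2OS cells virally expressing the KCNH2 3.1 isoform (1.77 x 10^8 /mL virus, overnight at 37 C). Rate constants from 2-min kinetic reads post-stimulation, normalised to positive and negative controls.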
RXFP1 antagonist: qHTS Assay for Antagonists of the Relaxin Receptor RXFP1. Relaxin receptor 1 (Homo sapiens), Q9HBX9. 0.59% of 350,000 active. AID 1259400, 2018. HEK293-RXFP1, relaxin-stimulated cAMP HTRF, 30 min; hits give low values. activity change, negative = inhibition, % at 57.5 µM;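 active = activity change of -60% or lower, but not beyond a set lower limit; inconclusive = change between -60% and -40%, or beyond the set limit; inactive = change above -40%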
RXFP1 ag: qHTS Assay for Agonists of the Relaxin Receptor RXFP1; Relaxin receptor 1 (Homo sapiens), Q9HBX9; HEK293T-RXFP1 cAMP TR-FRET, 30 min; response scale: percent of porcine relaxin response, buffer zero; Potency, µM (highest dose often 57.5 µM), without a hit: top-dose activation, actives largely listed as activators; 0.3% of 370,000 active; active = well fitted activation curve with a large enough effect; inconclusive = small, poorly fitted or top-dose-only effect; note: potency is the fitted concentration of half-maximal effect; nearly all actives have a fitted effect of over 60% in size
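HEK293T cells stably expressing RXFP1 were pretreated with the PDE4 inhibitor Ro 20174, exposed to compounds for 30 min at 37C, lysed, and cAMP was read by TR-FRET. Data normalized to buffer (basal) and 29 nM porcine relaxin (100%).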
KCNH2 WT inh: qHTS for Inhibitors of KCHN2 3.1: Wildtype qHTS | Voltage-gated inwardly rectifying potassium channel KCNH2 (Homo sapiens), Q12809 | 0.37% of 340,000 active | U2OS, BacMam KCNH2, thallium flux FluxOr; hits give low values | activity change, % at 1.84 µM;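 active = maximum activity change below -70%; inconclusive = maximum activity change between -70% and -50%; inactive = maximum activity change above -50%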
Target sequence (Q12809 whole entry, looked up): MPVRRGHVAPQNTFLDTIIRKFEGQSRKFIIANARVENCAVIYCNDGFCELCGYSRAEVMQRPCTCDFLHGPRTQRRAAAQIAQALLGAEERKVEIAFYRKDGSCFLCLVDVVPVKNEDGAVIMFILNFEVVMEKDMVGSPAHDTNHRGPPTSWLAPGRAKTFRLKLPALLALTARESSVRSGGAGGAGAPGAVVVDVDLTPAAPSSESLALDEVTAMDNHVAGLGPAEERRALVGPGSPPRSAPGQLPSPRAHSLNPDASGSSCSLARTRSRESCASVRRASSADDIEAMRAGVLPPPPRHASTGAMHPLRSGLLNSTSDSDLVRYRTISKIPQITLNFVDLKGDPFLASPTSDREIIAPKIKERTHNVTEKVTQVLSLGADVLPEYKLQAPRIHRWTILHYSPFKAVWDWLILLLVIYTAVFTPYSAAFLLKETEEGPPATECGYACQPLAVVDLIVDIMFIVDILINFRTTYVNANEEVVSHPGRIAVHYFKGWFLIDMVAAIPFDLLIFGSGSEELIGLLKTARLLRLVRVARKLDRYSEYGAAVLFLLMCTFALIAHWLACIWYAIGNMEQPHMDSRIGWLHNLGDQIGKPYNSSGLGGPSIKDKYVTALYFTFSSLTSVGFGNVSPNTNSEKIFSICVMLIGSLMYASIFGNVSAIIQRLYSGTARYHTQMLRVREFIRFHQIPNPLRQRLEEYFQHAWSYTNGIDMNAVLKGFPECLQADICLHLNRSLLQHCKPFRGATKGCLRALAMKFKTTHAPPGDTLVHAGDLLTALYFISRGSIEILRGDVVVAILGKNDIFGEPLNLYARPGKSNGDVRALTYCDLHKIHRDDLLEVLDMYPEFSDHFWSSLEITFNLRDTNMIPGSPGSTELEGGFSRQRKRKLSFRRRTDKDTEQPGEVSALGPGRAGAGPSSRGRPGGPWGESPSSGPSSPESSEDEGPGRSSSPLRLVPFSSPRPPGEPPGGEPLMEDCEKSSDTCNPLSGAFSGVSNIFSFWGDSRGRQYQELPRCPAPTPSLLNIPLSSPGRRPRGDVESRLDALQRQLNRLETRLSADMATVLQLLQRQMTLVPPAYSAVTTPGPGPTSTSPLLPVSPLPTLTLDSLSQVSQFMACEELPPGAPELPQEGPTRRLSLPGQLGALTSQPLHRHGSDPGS
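U2OS cells transduced with wild-type KCNH2 virus are loaded with FluxOr dye for 45 min, and thallium flux is measured in kinetic reads before and after stimulation buffer. Rate constants are normalized to DMSO controls.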
Akt phos inh: HTS Assay for Inhibitors of Akt Phophorylation: Primary Screen; 0.32% of 360,000 active; AID 651550, 2012; Neuro2A IGF-stimulated pAkt S473 HTRF, 20 min; hits give low values; activity change, % for hits at 50 µM; in the data active = activity change below about -80%; inconclusive = mostly about -51% to -80%
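Single-point screen (50 µM final compound) in Neuro2A cells stimulated 20 min with 6 nM IGF at 37 deg C. After lysis, Ser473-phosphorylated Akt read by HTRF (ex 330 nm, em 615/665 nm) as the 665/615 ratio.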
Numbers without * were called inactive; i = inactive; ? = inconclusive; . = no result shown. % is set by controls: 0 for no effect and ±100 for the full control effect.

SMILES	KCNH2 3.1 block	RXFP1 antagonist	RXFP1 ag	KCNH2 WT inh	Akt phos inh
COc1ccc(OC)c(NC(=O)c2cc(=O)c3c(C)cc(C)cc3o2)c1	.	-5	0%	.	.
COc1ccc(Cl)cc1-c1n[nH]c(=S)o1	-2	-5	6.3µM*	-9	i
Cc1c(C(=O)/C=C/N(C)C)nnn1-c1ccc(Cl)cc1Cl	-20	-64*	5%	-5	i
O=C(NCCCCNC(=O)C1CCCC1)C1CCCC1	4	0	1%	-265*	i
CC(=O)c1cccc(Nc2c3c(nc4ccccc24)CCC3)c1	-19	0	3%	-3	i
COC(=O)c1ccc(OS(=O)(=O)N(C)C)cc1	-11	6	0%	-227*	i
COc1ccc2nc(SCc3nc(N)nc(Nc4ccccc4)n3)[nH]c2c1	-35	-1	1%	-5	-102%*
C=CCn1c(SCC(=O)Nc2sccc2C(N)=O)nc2sc(CC)cc2c1=O	2	-7	1%	4	-111%*
COc1ccc(CNc2ncnc3onc(-c4ccc(F)cc4)c23)cc1	.	-7	-1%	.	.
O=C(Nc1cccc(C(F)(F)F)c1)C1(c2ccccc2)CC1	?	-9	0%	-8	i
CC(=O)Nc1ccc(S(=O)(=O)Nc2nc(C)nc3sc(C)c(C)c23)cc1	2	8	.	0	i
COc1ccc(C(=O)OCn2nnc3ccccc3c2=O)cc1[N+](=O)[O-]	1	-12	2%	-2	i
CCOC(=O)CC(=O)CSc1nc(N)c(C#N)c(-c2ccc(Cl)cc2)c1C#N	-8	2	4%	-4	i
COc1ccc(C)c(-n2c(N)cc(=O)n(Cc3ccccc3)c2=O)c1	-82*	4	5%	-10	i
CCOc1cc(C(=O)NCCc2ccc(S(N)(=O)=O)cc2)cc(OCC)c1OCC	-90*	1	0%	-1	i
O=C(CSc1nc(-c2ccc(F)cc2)nc2ccc(F)cc12)Nc1cccc(C(=O)O)c1	1	-3	?	-7	i
O=C1NN(c2ccc(F)c(Cl)c2)C(=O)/C1=C\c1cccc(OC(=O)c2cccs2)c1	-28	-86*	0%	-4	i
CCCN1C(=O)/C(=C/c2ccc(C)o2)NC1=S	.	.	-2%	.	.
CCOC(=O)CN1C(=O)N[C@@H](c2ccccc2)[C@@H](C(=O)OC)[C@H]1C	12	.	.	6	i
S=c1[nH]nc(C2CCCCC2)n1/N=C/c1ccncc1	7	1	0%	-7	i
COC(=O)CNc1n[nH]c(=S)[nH]c1=O	3	-15	?	2	i
NC(=O)CC(NC(=O)c1ccc(Br)cc1)c1ccc(N2CCN(c3ccccc3)CC2)c([N+](=O)[O-])c1 (stereo not drawn)	5	.	-1%	0	i
Cc1ccc(NC(=O)Cc2ccsc2)cc1Cl	-3	6	1%	-13	i
O=[N+]([O-])c1ccc(/C=N/Nc2ccc3ccccc3c2)o1	14	-22	0%	-16	i
CC(=O)C1=C(O)C(=O)N(c2cc(C(C)(C)C)on2)C1c1ccc(Br)cc1 (stereo not drawn)	-82*	-1	7%	2	i
SMILES	KCNH2 3.1 block	RXFP1 antagonist	RXFP1 ag	KCNH2 WT inh	Akt phos inh
CCc1nnc(NC(=O)c2ccc(S(=O)(=O)N3CCCc4ccccc43)cc2)o1	-4	-10	-2%	4	i
CS(=O)(=O)N1N=C(c2cccs2)CC1c1ccc(F)cc1 (stereo not drawn)	29	6	-4%	-5	i
COCc1ccc(CN2CCC(C(=O)Nc3cccc(-c4cccc(Cl)c4)c3)CC2)o1	-81*	-19	1%	-82*	i
OCC[C@H]1C[C@@H](O)[C@H](O)[C@]2(Cc3ccccc3O2)O1	11	.	2%	-12	i
COc1ccc(C)cc1N(C(=O)COc1ccccc1)c1nc2ccccc2s1	-74*	.	-3%	?	i
CCOc1ccc(C(=O)Oc2c(Sc3ccccc3)c(C)nn2C(C)(C)C)cc1OCC	.	.	-1%	.	.
Cc1nc(SCC(=O)N2CCCC2=O)c2c(C)c(C)sc2n1	10	-9	.	-90*	i
COc1ccc(S(=O)(=O)N(C)CC(=O)NCc2cccnc2)cc1OC	0	24	0%	10	i
CCOC(=O)C1(CCOc2ccccc2)CCN(Cc2ccc(C(=O)OC)cc2)CC1	-88*	-10	0%	8	i
Oc1ccc(N=Nc2ccc3c(c2)OCCO3)c(O)c1	-21	-16	3%	-73*	i
Oc1cccc(Nc2nc(O)c(/C=C3\C=Nc4ccccc43)s2)c1	-48	-1	1%	7	i
O=C(NCCCn1ccnc1)c1cc(-c2ccc(Cl)cc2)nc2ccccc12	-82*	4	-1%	-79*	i
O=C(CSc1nnc(Cc2ccccc2)n1-c1cccc(Cl)c1)N1CCOCC1	0	3	4%	-8	-132%*
CCc1ccc2oc(C(=O)NCc3ccc(S(N)(=O)=O)cc3)c(C)c2c1	3	-120*	17%	-4	i
O=C(c1ccc2c(c1)OCCCO2)N1CCCCC1	-109*	7	1%	-2	i
CCCC(=O)Nc1ncnc2c1ncn2[C@@H]1O[C@@H]2COP(=O)(O)O[C@H]2[C@H]1OC(=O)CCC	12	.	0.16µM*	4	i
ClC(Cl)(c1nnnn1-c1ccccc1)c1nnnn1-c1ccccc1	-48	-91*	1%	-8	i
COc1ccc(-n2ncc(N(C)n3cccc3)c(Cl)c2=O)cc1	0	-9	-1%	-8	-115%*
COC(=O)c1ccc(NC(=O)C(=O)N2CCN(C(=S)Nc3cccc(OC)c3)CC2)cc1	9	3	0%	0	i
NC(=O)CNC(=O)C1CCCc2c1[nH]c1ccc(Cl)cc21 (stereo not drawn)	10	-2	3%	-6	i
O=C(NCCCN1CCOCC1)/C(=C/c1ccc(-c2cccc([N+](=O)[O-])c2)o1)NC(=O)c1ccccc1	0	-6	.	4	i
Cc1cnc(NC(=O)c2ccc3c(c2)C(=O)N(Cc2ccco2)C3=O)s1	-38	-14	0%	11	-120%*

Bioassay records deposited in PubChem by National Center for Advancing Translational Sciences (NCATS).
